The list is not random: actives were taken first. Their share in the collection is about 2.4%.
D2 antagonist – D2 dopamine receptor (human) antagonism. HEK293 TREx D2 cells, calcium flux, dopamine EC80. 340,000 compounds, 2% hits. P14416. inhibition, % at 10 µM; in the data active = inhibition above about 30%; inactive = below that, where a call was filed
Target sequence (P14416 whole entry, looked up): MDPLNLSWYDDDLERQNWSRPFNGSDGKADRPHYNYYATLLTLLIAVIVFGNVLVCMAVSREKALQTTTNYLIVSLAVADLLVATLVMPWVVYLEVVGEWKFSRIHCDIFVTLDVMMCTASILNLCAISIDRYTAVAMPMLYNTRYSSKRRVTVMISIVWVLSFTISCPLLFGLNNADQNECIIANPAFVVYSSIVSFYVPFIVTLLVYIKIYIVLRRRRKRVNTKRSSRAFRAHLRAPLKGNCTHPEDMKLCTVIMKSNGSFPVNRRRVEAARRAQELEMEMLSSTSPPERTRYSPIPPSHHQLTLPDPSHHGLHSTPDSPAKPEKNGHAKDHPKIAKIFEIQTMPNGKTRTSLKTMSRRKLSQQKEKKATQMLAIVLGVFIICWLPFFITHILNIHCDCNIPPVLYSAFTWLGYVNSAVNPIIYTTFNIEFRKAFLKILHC
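Dopamine at EC80 is the agonist stimulus; test compounds precede it by 180 s. Calcium flux read kinetically in a force-coupled, inducible HEK293 T-REx D2 cell line.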
D2 PAM-1 – potentiates the human D2 dopamine receptor allosterically; DiscoveRx D2 beta-arrestin cells, luminescence, 90 min; 100% = 57 uM dopamine signal; 360,000 compounds, 0.23% hits; potentiation, % (test concentration not listed); P14416; in the data active = potentiation above about 50%; inconclusive = mostly about 30% to 49%
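PathHunter D2 cells, attached overnight at 37 deg C, received compound in DMSO plus dopamine at EC20 (50 nM final) for 90 min at 37 deg C. Beta-arrestin recruitment was read as luminescence after 1 h with detection reagent at ambient temperature.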
D2 ag-1 – agonists of human D2 dopamine receptor | HEK293 T-REx D2 cells, calcium flux agonist mode | activation, % at 2 µM | P14416 | 340,000 compounds, 0.53% hits;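 active = activation over 3 SD above normal in the single-dose calcium agonist read, cut at about 30% in these data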
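Calcium-flux readout, 1 cycle/sec over 180 s following compound pin transfer, in inducible HEK293 Trex D2 cells (force-coupled); dopamine controls included. Positive calcium responses during this window marked compounds as potential agonists.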
D2 ag-2 – activates the human D2 dopamine receptor; P14416; DiscoveRx PathHunter D2 beta-arrestin, luminescence, 90 min; 100% = 57 uM dopamine signal; activation, % (no concentration beside the values); 360,000 compounds, 0.084% hits; AID 624465; in the data active = activation above about 40%; inconclusive = between about 15% and that limit
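DiscoveRx PathHunter D2 beta-arrestin cells (2,100/well) attached overnight, then compound-stimulated 90 min at 37 C in HBSS/10 mM HEPES/0.1% Tween-20 buffer; beta-galactosidase complementation read by luminescence after 1 h at ambient temperature. Dopamine 57 uM final (EC100) as control.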
D2 PAM-2 – positive allosteric modulators of human D2 dopamine receptor. HEK293 T-REx D2, calcium flux, EC20 dopamine potentiation. potentiation, % at 10 µM. 340,000 compounds, 0.34% hits. AID 485347;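 active = potentiation over 3 SD above the plate norm, cut at about 30% in these data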
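Tetracycline-induced Hek293 Trex D2 cells, force-coupled to calcium, loaded with no-wash calcium dye. Compound added with 180 s kinetic read for agonism, then EC20 dopamine and a further 180 s read for potentiation.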
Numbers stand for hits.

Results for COc1cccc(N2CC(NC(=O)CCCc3ccccc3)CC2=O)c1 (stereo unspecified) ?
D2 ag-1: inactive; D2 PAM-2: inactive

How did N#Cc1cccc(NC(=O)C2CCN(S(=O)(=O)c3ccc4[nH]c(=O)ccc4c3)CC2)c1 do in these assays?
D2 ag-1: inactive; D2 PAM-2: inactive

How did O=C1NCCCCC1NC1CC(=O)N(c2ccccc2)C1=O (stereo unspecified) do in these assays?
D2 PAM-1: inactive; D2 ag-2: inactive

How did CC(=O)N(Cc1cccnc1)Cc1cc2ccccc2[nH]c1=O do in these assays?
D2 antagonist: inactive; D2 PAM-1: inactive; D2 ag-1: inactive; D2 ag-2: inactive; D2 PAM-2: inactive

How did CC(=O)N1CCN(C(=S)c2ccc([N+](=O)[O-])cc2)CC1 do in these assays?
D2 antagonist: 48; D2 PAM-1: inactive; D2 ag-1: inactive; D2 ag-2: inactive; D2 PAM-2: inactive

How did N/C(=N\OC(=O)c1ccc([N+](=O)[O-])cc1)c1ccc(Br)cc1 do in these assays?
D2 antagonist: inactive; D2 PAM-1: inactive; D2 ag-1: inactive; D2 ag-2: inactive; D2 PAM-2: inactive

Results for Cc1nn(C)c2c1c(-c1ccccc1)cc(=O)n2Cc1ccc(F)cc1 ?
D2 ag-1: inactive; D2 PAM-2: inactive

What do the screens show for `Cc1cc(=O)n(CC(C)O)c(O)c1C#N` (stereo unspecified)?
D2 antagonist: inactive; D2 PAM-1: 62; D2 ag-1: inactive; D2 ag-2: inactive; D2 PAM-2: inactive

What do the screens show for `Cc1ccc(S(=O)(=O)c2nnn3c2nc(NCCCN2CCCC2=O)c2ccccc23)cc1C`?
D2 antagonist: inactive; D2 PAM-1: inactive; D2 ag-1: inactive; D2 ag-2: inactive; D2 PAM-2: inactive

What do the screens show for `COc1ccc2c(c1)sc1ncc(C(=O)NCc3ccc(Cl)cc3)c(=O)n12`?
D2 ag-1: inactive; D2 PAM-2: inactive

How did Cc1n[nH]c(C)c1N1C(=O)c2cccc3c(N4CCCCCC4)ccc(c23)C1=O do in these assays?
D2 antagonist: inactive; D2 PAM-1: inactive; D2 ag-1: 84; D2 ag-2: inactive; D2 PAM-2: inactive

What do the screens show for `COC(=O)/C=c1/s/c(=C(/C#N)C(=O)N2CCCCC2)n(-c2ccccc2)c1=O`?
D2 antagonist: inactive; D2 PAM-1: inactive; D2 ag-1: inactive; D2 ag-2: inactive; D2 PAM-2: inactive

What do the screens show for `COc1ccc(CN2CCN(c3ccccc3OC)CC2)c(OC)c1`?
D2 antagonist: 91.2; D2 PAM-1: inactive; D2 ag-1: inactive; D2 ag-2: inactive; D2 PAM-2: inactive

What do the screens show for `Cc1cccc(CCN2C(Nc3ccccc3)=NC[C@@H]2CC(C)C)c1`?
D2 antagonist: 69.9; D2 PAM-1: inactive; D2 ag-1: 59.5; D2 ag-2: inactive; D2 PAM-2: inactive

Results for CC(O)(CS(=O)(=O)c1ccc(Br)cc1)c1ccccc1 (stereo unspecified) ?
D2 antagonist: 31.2; D2 PAM-1: inactive; D2 ag-1: inactive; D2 ag-2: inactive; D2 PAM-2: inactive

What do the screens show for `Cc1ccc(S(=O)(=O)N(CC(=O)N2CCOCC2)CC(=O)N2CCOCC2)cc1`?
D2 antagonist: inactive; D2 PAM-1: inactive; D2 ag-1: inactive; D2 ag-2: inactive; D2 PAM-2: 31

Results for COc1ccc(N2CCN(C(=O)c3c(C)oc4ncn(CC(C)C)c(=O)c34)CC2)cc1 ?
D2 ag-1: inactive; D2 PAM-2: inactive

Results for COc1ccc(-c2nc3n(n2)C(c2ccc(OC)c(OC)c2)C(C(=O)Nc2cccnc2)=C(C)N3)cc1 (stereo unspecified) ?
D2 ag-1: inactive; D2 PAM-2: inactive

What do the screens show for `COc1cc2c(cc1OC)-c1cc(Nc3ccc4c(c3)OCCO4)nc(=O)n1CC2`?
D2 antagonist: inactive; D2 PAM-1: inactive; D2 ag-1: inactive; D2 ag-2: inactive; D2 PAM-2: 57

What do the screens show for `C=CCN1C(=O)CN=C1Nc1cccc(C)c1`?
D2 PAM-1: inactive; D2 ag-2: inactive

What do the screens show for `COc1cc2[nH]c(C(=O)NCCc3ccccc3)cc2c(OC)c1OC`?
D2 antagonist: 79.1; D2 PAM-1: inactive; D2 ag-1: inactive; D2 ag-2: inactive; D2 PAM-2: inactive

How did COc1ccc(OC)c(NC(=O)C(CCSC)NS(=O)(=O)c2cccs2)c1 (stereo unspecified) do in these assays?
D2 antagonist: 32; D2 PAM-1: inactive; D2 ag-1: inactive; D2 ag-2: inactive; D2 PAM-2: inactive

What do the screens show for `CCOC(=O)COc1ccc(CC)cc1C(=O)c1ccn2nc(-c3ccc(Cl)cc3)cc2n1`?
D2 ag-1: inactive; D2 PAM-2: inactive

Results for CC(=O)OCCn1c(C)[n+](CCOC(C)=O)c2cc(Cl)c(Cl)cc21 ?
D2 antagonist: inactive; D2 PAM-1: inactive; D2 ag-1: inactive; D2 ag-2: inactive; D2 PAM-2: inactive

Results for COc1ccc(Br)c2c1-c1nc(NC(=O)c3cccc(C)c3)sc1C2 ?
D2 ag-1: inactive

How did COc1ccc(Cl)cc1NC(=O)Nc1cccc([N+](=O)[O-])c1C do in these assays?
D2 antagonist: 66.3; D2 PAM-1: inactive; D2 ag-1: inactive; D2 ag-2: inactive; D2 PAM-2: inactive

What do the screens show for `Cn1c(CCC(N)=O)nnc1SCC(=O)Nc1ccccc1C(=O)NC1CC1`?
D2 antagonist: 31.4; D2 PAM-1: inactive; D2 ag-1: inactive; D2 ag-2: inactive; D2 PAM-2: inactive

Results for CCOc1cc(-c2cc(-c3ccc(N)cc3)nc(N)c2C#N)ccc1O ?
D2 antagonist: inactive; D2 PAM-1: inactive; D2 ag-1: inactive; D2 ag-2: inactive; D2 PAM-2: inactive

Results for Cc1cc(Cl)ccc1OCCCC(=O)N1CCN(C)CC1 ?
D2 antagonist: 32.2; D2 PAM-1: inactive; D2 ag-1: inactive; D2 ag-2: inactive; D2 PAM-2: inactive

Results for Oc1ccc(NC(=S)Nc2ccc(O)cc2)cc1 ?
D2 antagonist: inactive; D2 PAM-1: inactive; D2 ag-1: inactive; D2 ag-2: inactive; D2 PAM-2: 31

How did CC1=C(C(=O)N2CCN(c3ccc(Cl)cc3)CC2)C2(CCC(C)CC2)OC1=O (stereo unspecified) do in these assays?
D2 ag-1: inactive; D2 PAM-2: inactive

How did CCCn1c(NCc2ccccc2C)nc2ccccc21 do in these assays?
D2 ag-1: inactive; D2 PAM-2: inactive

What do the screens show for `CC(C)NC(=O)CN1C(=O)C(C)(C)Oc2ccc(C(=O)NC3CCCCC3)cc21`?
D2 antagonist: 32; D2 PAM-1: inactive; D2 ag-1: inactive; D2 ag-2: inactive; D2 PAM-2: inactive
